High-throughput results as filed in PubChem BioAssay.
KDM5B inhibitor = inhibitors of human KDM5B histone demethylase; KDM5B demethylase, FDH-coupled NADH fluorescence (FDH is formaldehyde dehydrogenase); Potency, µM (top dose mostly 57.7 µM), usual class: inhibitors; hit rate 2.6% among 220,000; AID 1347165; active = well fitted inhibition curve with a large enough effect; inconclusive = small, poorly fitted or top-dose-only effect; inactive = no such curve, though single readings can be large or run the other way; note: potency is the fitted concentration of half-maximal effect; 0% is about no effect; nearly all actives have a fitted effect of over 70% in size
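Here, H3K4me3 peptide (12.5 µM in substrate mix) is demethylated by KDM5BΔAP, 200 nM final, after 10 min compound exposure. Formaldehyde product is coupled through FDH (0.25 U/mL in mix) to NADH fluorescence; 30-min ΔRFU feeds dose-response curves.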
IP6K1 inhibitor = blocks human inositol hexakisphosphate kinase 1. Q92551. IP6K1 kinase, ADP-Glo luminescence, 2 h; stronger effect = lower value. activity change, % (series mostly up to about 58 µM). hit rate 0.81% among 140,000. AID 1645851; in the data active = activity change below about -25%; note: % is set by controls: 0 for no effect and ±100 for the full control effect
Target sequence (Q92551 whole entry, looked up): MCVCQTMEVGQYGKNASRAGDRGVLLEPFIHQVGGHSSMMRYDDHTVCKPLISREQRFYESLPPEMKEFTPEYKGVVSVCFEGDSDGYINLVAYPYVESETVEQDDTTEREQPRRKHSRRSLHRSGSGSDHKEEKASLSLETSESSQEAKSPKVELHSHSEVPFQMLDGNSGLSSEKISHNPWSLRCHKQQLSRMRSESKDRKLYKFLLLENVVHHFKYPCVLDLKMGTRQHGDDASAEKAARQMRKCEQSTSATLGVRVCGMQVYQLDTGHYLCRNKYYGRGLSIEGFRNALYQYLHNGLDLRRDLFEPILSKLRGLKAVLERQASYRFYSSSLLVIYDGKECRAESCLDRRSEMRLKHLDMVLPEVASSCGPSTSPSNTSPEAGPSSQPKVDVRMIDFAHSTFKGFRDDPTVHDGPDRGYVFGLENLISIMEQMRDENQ
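ADP-Glo luminescence measures ADP made by human IP6K1 during a 2 h RT reaction with ATP/IP6 (mix at 1.3 mM/130 uM); top library doses 57.5 and 19.1 uM final.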
Numbers without * were called inactive; i = inactive; u = inconclusive; x = not tested or not shown. Compounds with a hit are over-represented: about 2.8% of the library has one in this group of screens.

SMILES | KDM5B inhibitor | IP6K1 inhibitor
COCc1nncn1C1CCN(S(=O)(=O)c2ccc(Cl)cc2C)CC1 | i | 7.4
Cc1cc2cc(-c3c(C)noc3C)nc(N3CCCC3)c2o1 | u | 18.1
Cc1cccc(C(=O)NC2CCN(c3cc(-c4cccs4)[nH]n3)C2)c1 (stereo not drawn) | 11.2µM* | 3.6
Cc1ccccc1CC(=O)N1CCC[C@H]1c1nc(-c2ccccc2)no1 | i | 0.0
CC(=O)Nc1cccc(C(=O)NCc2nnc3ccc(-c4ccccc4)nn23)c1 | 31.6µM* | -0.4
CCc1noc(-c2cccn3c(CNC(=O)c4cc(Cl)ccc4F)nnc23)n1 | 28.2µM* | -4.6
CN(C)C[C@@H]1CN(c2ncccn2)C[C@H]1NC(=O)C1(C)CCOCC1 | u | 30.8
COC(=O)NC1CCN(c2ccc3nnc(-c4ccccc4)n3n2)CC1 | x | -10.7
O=[S+]1([O-])NCC2(CCN(Cc3ccccc3)CC2)Nc2ccccc21 | i | 20.3
Cc1cn2nc(C(=O)Nc3ccc(Cl)cc3C)cc2c(N(C)Cc2ccccc2)n1 | i | 16.2
Cc1ccc(-c2nc(-c3nnn4c3COC(c3ccccc3Cl)C4)no2)cc1 (stereo not drawn) | u | 15.4
CC(C)Cn1nc(C(=O)Nc2ccc3c(c2)CCC3)c2ccccc2c1=O | i | x
CN1CCOc2c(C(=O)NCc3cccnc3)cc(-c3ccc(N4CCOCC4)cc3)cc21 | u | -11.1
COc1ccc(N2CC(c3noc(-c4ccc(Cl)cc4)n3)CC2=O)cc1 (stereo not drawn) | i | 12.2
CC1(COc2ccccc2)COc2ccc(C(=O)NCc3cnccn3)cc2N1 (stereo not drawn) | i | 14.2
COc1ccc(-c2cc3c(C)nc(N)nc3n(C3CCC(OCCO)CC3)c2=O)cn1 (stereo not drawn) | x | -14.1
Cc1ccccc1C(=O)N1CCc2nc(C3CC3)nc(-c3ccc(O)cc3)c2C1 | x | 4.9
Nc1nc(CN2CCN(C(=O)c3cc(C(F)(F)F)cc(C(F)(F)F)c3)CC2)nc2ccccc12 | i | x
O=C(NCCN1CCCCC1)C1(CCO)CCN(c2ncccn2)C1 (stereo not drawn) | 25.1µM* | -8.1
O=C(c1ccc(F)cc1)N1CCn2c(nn(-c3ccncc3)c2=O)C1 | i | 6.3
CNC(=O)[C@@H](C1CC1)N1CCC[C@H]1C(=O)NC(C)(C)C | i | -5.6
N#Cc1cccc(N2CCC3(CCC(=O)N(CC4CCCO4)C3)CC2)n1 (stereo not drawn) | 25.1µM* | -5.1
COc1ccc(NC(=O)c2cc(NC(=O)C3CC3)cc3nc(C)ccc23)cc1 | u | 0.2
COc1cc(S(=O)(=O)N2CCC(C(N)=O)CC2)c(C)cc1Br | i | x
c1cnn(-c2ccc(-c3nc(C4CCOC4)no3)cc2)c1 (stereo not drawn) | 31.6µM* | 6.2
SMILES | KDM5B inhibitor | IP6K1 inhibitor
CCn1cnnc1CC1CCN(C(=O)c2cc(-c3ccc(C)c(C)c3)nc3ccccc23)CC1 | 28.2µM* | 0.0
O=C(Nc1ncc(-c2cccc(F)c2)c2c1OCC2)c1ccc(F)c(Cl)c1 | 22.4µM* | -14.7
O=C(c1cccs1)N1CCC2(CC1)CN(Cc1ccccc1)CC2CO (stereo not drawn) | u | 18.1
COc1ccccc1/C=C(/C#N)C(=O)c1c[nH]c2cccc(C)c12 | i | x
C/C=C1/C[N+](C)([O-])C2Cc3c([nH]c4ccccc34)C(=O)CC1C2C(=O)OC (stereo not drawn) | x | 11.4
COCCNc1ncc(-c2ccc(O)c(OC)c2)c2c1OCC2 | 35.5µM* | 28.3
CCn1cnc2c1c(=O)n(CC(=O)N(C)CC(=O)N1CCOCC1)c(=O)n2Cc1ccccc1 | i | x
COc1ccc(-c2ccc3nnc(CNC(=O)c4ccc(OC)nc4OC)n3n2)cc1 | 31.6µM* | 18.5
CC(=O)N1CCC(c2nnc3n2CCNC3)CC1 | 112µM* | 19.6
O=C(C1CCN(S(=O)(=O)N2CCOCC2)CC1)N1CCc2nc3cc[nH]n3c(=O)c2C1 | 31.6µM* | 0.0
Fc1ccc2nc(CO[C@H]3CN(Cc4ccc5ccccc5n4)C[C@H]3F)[nH]c2c1 | 35.5µM* | -4.1
c1ccc(N2CCN(c3nc(-c4cccnc4)nc4ccccc34)CC2)cc1 | i | x
COCCNc1nc2c(S(=O)(=O)c3cc(C)ccc3C)nnn2c2ccccc12 | 79.4µM* | 8.8
COCCO[C@H]1C(=O)N(C2CCN(C(=O)c3cnn(C)c3)CC2)[C@H]1c1ccncc1 | i | 4.8
CC(=O)Nc1ccccc1-c1nccc2c(=O)cc(N(C)C3CCOCC3)oc12 | 35.5µM* | -8.8
Cc1noc(C)c1-c1cnc(Nc2cccc(C(F)(F)F)c2)c2c1CCO2 | 35.5µM* | -14.2
O=C(NCC1CCCO1)c1ccc(-c2nnc(-c3ccccc3)o2)cc1 (stereo not drawn) | i | x
CN(C)S(=O)(=O)N1CCC(Oc2ccc(C(=O)N3C[C@H]4CC[C@H]3C4)cc2)CC1 | i | x
COC[C@@H]1CN(C(=O)CN2CCOCC2)C[C@H]1c1ccncc1 | i | -4.7
COc1ccc(C(=O)NCc2nnc3ccc(-c4ccc(Cl)cc4)nn23)cc1OC | u | 41.2
O=C(NC[C@H]1O[C@@H](CC(=O)N2CCN(c3ccc(F)cc3)CC2)[C@H](O)[C@@H]1O)c1cccc(F)c1 | i | 1.3
N#Cc1cccnc1N1CCN(c2nccc(N3CCCC(O)C3)n2)CC1 (stereo not drawn) | u | 7.4
O=C1CC(c2noc(-c3ccc(-c4ccccc4)cc3)n2)CN1c1ccc(F)cc1 (stereo not drawn) | 31.6µM* | -11.0
O=C(CCCc1ccccc1)N1C[C@H]2CNC(=O)[C@]23CCCC[C@@H]13 | x | 7.6
COc1ccc(CNC(=O)Cc2ccc(NC(=O)N3CCSc4ncccc43)cc2)cc1 | u | 10.7
SMILES | KDM5B inhibitor | IP6K1 inhibitor
CC(C)c1noc(-c2cn(C3CCN(C(=O)COc4ccc(F)cc4)C3)nn2)n1 (stereo not drawn) | i | 4.6
COc1ccc(F)cc1-c1ccc(C(=O)NCCCn2ccnc2C(C)C)cn1 | 28.2µM* | 6.8
COc1ccc(Cl)cc1N(CC(=O)N1CCN(C)CC1)S(=O)(=O)c1ccccc1 | i | x
CCc1ccc(-c2noc(CSc3nnc(-c4ccccc4OC)n3CC)n2)cc1 | i | x
O=C(NCC1CN(C(=O)Cc2cccc(Cl)c2)CC12CN(c1ccccc1)C2)c1ccccc1 (stereo not drawn) | u | 12.7
COC[C@@H]1CN(c2ncccn2)C[C@H]1C(=O)NCC(F)(F)F | 20µM* | 0.0
C[S+](=O)([O-])c1ccc(-c2nccc3c(=O)cc(-c4ccncc4)oc23)cc1 | 31.6µM* | -4.6
NCc1cccc(-c2cc(C(F)(F)F)ccc2Cl)c1 | 89.1µM* | -7.0
N#Cc1ccccc1CN1CCc2nc(N3CCc4ccccc4C3)[nH]c(=O)c2CC1 | i | 3.1
O=C(Cn1nnc2ccccc2c1=O)NC(=O)Nc1ccccc1F | i | x
C=CCOc1c(OC)ccc2c1CN(Cc1ccccc1)C(=O)CCN2CC(O)COCc1ccco1 (stereo not drawn) | x | -9.6
COc1cccc(Nc2ccc3nnc(-c4cc(OC)ccn4)n3n2)c1 | 28.2µM* | -22.8
